Assay results taken from PubChem BioAssay (NCI).
Compounds without any hit were thinned out: in the full panel of roughly 79,000, 15% have a hit. Calls of active or inactive are those of the source. Rule as the data show it: active = growth inhibition above about 70%; inactive = the rest.

Experiments:
[1] = NCI Yeast Anticancer Drug Screen. Data for the rad50 strain (AID 155);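 also: 0% = growth of vehicle-only cultures of the same strain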; details: S. cerevisiae rad50 strain growth inhibition; at 50.0 µM; active compounds read high
Method in brief: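 Relative growth inhibition (compound vs vehicle) was measured in yeast with a defined repair-gene alteration.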

[2] = NCI Yeast Anticancer Drug Screen. Data for the mec2-1 strain (AID 157); details: S. cerevisiae mec2-1 strain, at 50.0 µM, active compounds read high
Method in brief: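 Mutant yeast (mec2-1) grown with compound; growth inhibition relative to vehicle control reported.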

[3] = NCI Yeast Anticancer Drug Screen. Data for the sgs1 mgt1 strain (AID 161);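 also: 0% = growth of cultures given vehicle only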; details: S. cerevisiae sgs1 mgt1 strain, at 50.0 µM, active compounds read high
Method in brief: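 Growth of a repair-deficient yeast mutant was monitored after compound treatment and expressed as inhibition relative to vehicle-treated cultures.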

[4] = NCI Yeast Anticancer Drug Screen. Data for the cln2 rad14 strain (AID 165);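 also: 0% = growth equal to vehicle treated cultures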; details: S. cerevisiae cln2 rad14 strain, at 50.0 µM, active compounds read high
Method in brief: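 Readout is yeast growth inhibition versus vehicle-treated controls, using a strain with cln2 and rad14 alterations exposed to compound.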

[5] = NCI Yeast Anticancer Drug Screen. Data for the bub3 strain (AID 167); details: S. cerevisiae bub3 mutant strain, at 50.0 µM, active compounds read high
Method in brief: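 Screening used yeast with an engineered genetic alteration affecting cell cycle control. Compound-exposed cultures were compared with vehicle cultures, and reduced growth was taken as inhibition.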

[6] = NCI Yeast Anticancer Drug Screen. Data for the mlh1 rad18 strain (AID 175); details: S. cerevisiae mlh1 rad18 strain growth inhibition; at 50.0 µM; active compounds read high
Method in brief: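 Genetically defined yeast (DNA repair-deficient) exposed to compounds; growth inhibition determined relative to vehicle.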

Measured: growth inhibition

CC1=CC(=O)CCC1c1ccccc1 (stereo not given)
inactive: [1] -52.6% | [2] -4.75% | [3] -19.8% | [4] 0.8% | [5] -10.4% | [6] -5.95%

COc1ccccc1NC(=O)N(C)Cc1ccc(Cl)cc1
inactive: [1] 11.3% | [2] 18.6% | [3] 18.9% | [4] 3.75% | [5] 47.1% | [6] 33.1%

NNC(=O)c1ccc(Cl)c(Cl)c1
inactive: [1] -1.1% | [2] -13.3% | [3] -0.9% | [4] 2.85% | [5] -16.3% | [6] -23.8%

C=Cc1ccc(-c2ccccc2)cc1
inactive: [1] 7.1% | [2] -14.7% | [3] -25.5% | [4] -43.2% | [5] -5.8% | [6] -0.65%

CCCNC(=O)Cn1c(C)cc2ccccc21
inactive: [1] 6.55% | [2] 6.25% | [3] 26.2% | [4] 22.7% | [5] 15.4% | [6] -82.5%

O=C(O)CNc1ncnc2[nH]ncc12
inactive: [1] 7% | [2] -25.1% | [3] 2.85% | [4] 3.8% | [5] -8.1% | [6] 6%

CN(C)C(=O)C1CCC(=O)N1 (stereo not given)
inactive: [1] 3.1% | [2] 10.6% | [3] 6.6% | [4] -4.95% | [5] 10.6% | [6] -0.3%

CC(=O)OCC1OC(OCCCc2ccccc2)C(OC(C)=O)C(OC(C)=O)C1OC(C)=O (stereo not given)
inactive: [1] 21% | [2] 5.5% | [3] 6.45% | [4] -47.9% | [5] -65.9% | [6] 24.9%

CCN(CC)CCCC(C)Nc1cc(C)nc(Nc2nc3cc(Cl)c(Cl)cc3[nH]2)n1 (stereo not given)
active: [1] 96.8% | [2] 94.1% | [3] 97.4% | [5] 83.9% | [6] 95.8%
inactive: [4] 56.2%

COc1cc(C(=O)O)ccc1OC(C)=O
inactive: [1] 7.4% | [2] -20.1% | [3] -2.15% | [4] 2.15% | [5] -6.6% | [6] 1.35%

COc1ccc2c(c1)C1c3ccccc3CCN1CCC2 (stereo not given)
inactive: [1] 20.8% | [2] 20.9% | [3] -23.1% | [4] 24.1% | [5] -8.4% | [6] 6%

CNC(=O)Nc1[nH]c(=O)ncc1Cl
inactive: [1] 6.45% | [2] -0.35% | [3] 8.95% | [4] -5.1% | [5] 16.2% | [6] 5.2%

CCO/C=C1\SC(=S)N(CCc2ccc(OC)c(OC)c2)C1=O
inactive: [1] -0.85% | [2] -6.85% | [3] -10.9% | [4] -2.2% | [5] -5.6% | [6] -10.5%

O=S(=O)(O/C(=C(\OS(=O)(=O)C(F)(F)C(F)(F)C(F)(F)C(F)(F)F)c1ccccc1)c1ccccc1)C(F)(F)C(F)(F)C(F)(F)C(F)(F)F
inactive: [1] -6% | [2] -14.1% | [3] -23.4% | [4] -18.1% | [5] 7.9% | [6] -5.85%

CCCCCCCCCCCCCCOc1ccc(OCCCCCCCCC)cc1
inactive: [1] 38.4% | [2] -14.9% | [3] 24.1% | [4] -13.8% | [5] 3.4% | [6] -13.9%

O=C(CN=Cc1ccccc1O)NCc1ccccn1
inactive: [1] -10.7% | [2] -5.9% | [3] 10.7% | [4] 10.1% | [5] -21.9% | [6] 21.3%

O=[N+]([O-])c1ccccc1C1N2CCCCC2[C@@H]2c3[nH]c4ccccc4c3CCN12 (stereo not given in full)
inactive: [1] 0.2% | [2] -11.9% | [3] 3.3% | [4] 1.85% | [5] 3.05% | [6] 8.3%

C=CCCCCCCCCC(=O)N/N=C/c1ccc(NC(C)=O)cc1
inactive: [1] 10.2% | [2] 6.55% | [3] 7.1% | [4] 3% | [5] 11.8% | [6] 7.1%

CCN(CC)CCOC(=O)C(c1ccccc1)C1C=CCCC1 (stereo not given)
inactive: [1] 38.8% | [2] 2.6% | [3] 19.1% | [4] -1.15% | [5] -3.1% | [6] 30.4%

CC(=O)Nc1ccccc1OC(=O)c1ccccc1
inactive: [1] 4.4% | [2] -4.4% | [3] 2.6% | [4] 11.9% | [5] 1.8% | [6] -2.5%
